Screening data as filed in PubChem BioAssay.
This is a sample that favours compounds with a hit; in the whole collection about 6.3% have one here.
Autofluor 339 = intrinsic fluorescence of library compounds, ex339/em460 – biochemical, MLSMR library, data from DPM-DC assay, artefact control, profiling panel | compound autofluorescence, ex339/em460 nm, NADH buffer; stronger effect = higher value; 1 = no-compound wells, NADH background | fluorescence fold increase at 10 µM | 65,000 compounds, 5.5% hits | AID 709;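 active = at 10 µM, mean starting fluorescence two-fold or more over control wells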;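 note: signal is the first read of a kinetic run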
NADH enzymes = blocks coupling enzymes of NAD/NADH assays | IC50, µM (series often up to 10 µM), inactives show at the highest dose inhibition | 65,000 compounds, 0.02% hits | coupled PK/LDH NADH assays, four targets;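 active = single-dose screening hits from any of four coupled enzyme assays that gave an IC50 when retested across doses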;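 note: the DPM-DC format reads NADH fluorescence rather than 340 nm absorbance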
Spn MK inh = blocks S. pneumoniae mevalonate kinase | inhibition, % at 10 µM | 65,000 compounds, 0.48% hits | purified MK, PK/LDH-coupled NADH absorbance 340 nm;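 active = ranked among the strongest by inhibition in the single 10 µM screen, a fixed top-ranked set picked for dose follow-up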
Abs 340nm = absorbance at 340 nm; compound absorbance at 340 nm, fold over control; fold change at 10 µM; 65,000 tested, under 10 active; AID 708;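 active = at 10 µM dose, initial 340 nm absorbance at least 2 fold that of control wells; inactive = change under 2 fold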;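 note: initial absorbance extrapolated from kinetic A340 decline of NADH oxidation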
PMK inhibit = S. pneumoniae PMK inhibition | 65,000 compounds, 0.49% hits | inhibition, % at 10 µM | AID 539 | purified PMK, PK/LDH-coupled NADH absorbance 340 nm;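 active = top-ranked compounds by inhibition in the single 10 µM screen, taking a fixed number of the strongest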;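 note: 0% = full reaction with DMSO carrier and 100% = background rate without enzyme reaction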
DPM-DC inhibit = inhibitors of Streptococcus pneumoniae diphosphomevalonate decarboxylase; AID 556; purified DPM-DC, PK/LDH coupled NADH fluorescence; calls only at 10 µM; 65,000 compounds, 0.49% hits;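 active = the 320 compounds with the highest percent inhibition in the single-dose primary screen, excluding strongly autofluorescent ones, cut at about 32% in these data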;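 note: kinetic rate of NADH fluorescence loss reporting ADP formed by the decarboxylase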
Active calls of the source: *; i = inactive; . = no result given.

SMILES	Autofluor 339	NADH enzymes	Spn MK inh	Abs 340nm	PMK inhibit	DPM-DC inhibit
CCOC(=O)CSc1nc2ccc(N3CCOCC3)cc2c(=O)n1Cc1ccc2c(c1)OCO2	2.3*	6%	10	1	8	i
CCOc1ccccc1-c1nc(C(N)=O)c2[nH]c(=O)n(-c3ccc(F)cc3)c2n1	2.1*	12%	10	1.1	13	.
CCOC(=O)N1CCN(C(=O)CN(c2ccc(Cl)c(C(F)(F)F)c2)S(C)(=O)=O)CC1	1.1	3%	9	1	1	i
COc1ccc(OC)c(N2C(=O)CC(Cc3ccc(C)cc3)C2=O)c1 (stereo not given)	1.1	1%	4	1.1	0	i
COC(=O)CSc1ccc2c(N)c(C(=O)OC)sc2c1	2.5*	13%	1	1	15	i
Cc1ccccc1OCCNC(=O)CNC(=O)c1ccccc1O	3.7*	7%	4	1	9	.
COc1ccc(N2CCN(C(=O)c3cn(C4CCCC4)c(=O)c4c3c3ccccc3n4C)CC2)cc1	1.3	7%	5	1	16	i
CSc1nc(C2CC2)cc(-c2cccs2)c1C#N	1.2	3%	7	1	1	i
O=C(CN1CCc2ccccc2C1)N1CCN(S(=O)(=O)c2ccccc2)CC1	1	5%	1	1	15	i
O=C(c1cc2nc(-c3ccco3)cc(C(F)(F)F)n2n1)N1CCCCCC1	2.2*	9%	5	1.1	13	.
O=C(O)c1cc(S(=O)(=O)NCC2CCCO2)ccc1Cl (stereo not given)	1.1	7%	6	0.98	14	i
COCCNC(=O)c1c(N)n(CCCn2ccnc2)c2nc3ccccc3nc12	3.8*	12%	10	1.1	13	.
O=C(CCN1CCN(Cc2ccccc2)CC1)Nc1cccc(Cl)c1	1.1	9%	12	1	15	i
CC(C)Oc1cccc(C(=O)O)c1	1.1	9%	15	0.99	12	i
CCC(C)(C)n1nnnc1C(c1cc2cc(C)cc(C)c2[nH]c1=O)N1CCCC1 (stereo not given)	1.7	5%	6	1.1	0	i
ONC=Nc1cccc2nonc12	1	4%	10	1	1	i
Cc1cc2cc(CN(CCCO)S(=O)(=O)c3cccc4nsnc34)c(=O)[nH]c2cc1C	1.1	10%	12	1.1	19	i
c1ccc(-c2nc3nc4ccccc4nc3n2Cc2ccco2)cc1	1.5	12%	16	1.1	15	i
Cc1cccc(C)c1N1CCN(S(=O)(=O)c2ccc(F)cc2)CC1	1.1	5%	5	1.1	10	i
CCCc1nc2ccccc2c(=O)n1/N=C/c1c(C)[nH]n(-c2ccc(C)cc2)c1=O	0.99	10%	5	1.1	14	i
Cc1cc(=O)oc2cc(NC(=O)CCCC(=O)O)ccc12	5*	8%	5	1	11	.
Cc1ccc(C)c(Cc2c(C)nc3c(C(=O)N4CCOCC4)cnn3c2C)c1	3.8*	10%	0	1	10	i
O=C(Cn1nc(C(F)(F)F)c2c1CCC2)N1CCN(c2ccccc2)CC1	1.1	1%	0	1	4	i
CCOC(=O)CSC1=Nc2ccccc2C2=NC(CC(=O)NCc3ccccc3)C(=O)N12 (stereo not given)	3*	10%	9	1	9	i
COc1ccc2nc3c(cc2c1)c(NC(=O)c1cccs1)nn3CC(C)C	3.7*	11%	9	1	12	.
SMILES	Autofluor 339	NADH enzymes	Spn MK inh	Abs 340nm	PMK inhibit	DPM-DC inhibit
COCC(=O)N(Cc1cc2cc(OC)ccc2[nH]c1=O)c1ccccc1	2.7*	3%	8	1	0	i
FC(F)(F)c1cccc(CN2CCCCCC2)c1	1.1	17%	45*	1.1	5	i
CCOC(=O)NC1(NC2CCCCC2)Oc2ccccc2O1	1.1	7%	0	1	20	i
COC(=O)c1ccc(CNC(=O)COc2ccccc2Br)o1	1.1	3%	8	1	6	i
CCOC(=O)C1CCN(c2c(N3CCN(Cc4ccccc4)CC3)c(=O)c2=O)CC1	1.1	4%	6	1.1	6	i
Cc1ccccc1-n1nnnc1SC1CCOC1=O (stereo not given)	1.1	4%	3	0.98	8	i
Cn1c(N)c(S(=O)(=O)c2ccc(Br)cc2)c2nc3ccccc3nc21	3.8*	5%	2	1.1	7	.
Cc1cccc(NC(=O)CNc2cc(C)ccc2C)c1	1.1	7%	7	1	14	i
COc1cc(C2CC(=O)c3c([nH]c(C(=O)OCCOC(C)C)c3C)C2)cc(OC)c1OC (stereo not given)	1	0%	1	1	0	i
Cc1ccc2[nH]c(=O)c(CN(CCO)C(=O)NCc3ccccc3)cc2c1	1.5	6%	3	1	9	i
Cn1c(C(=O)Nc2ccc3c(c2)OCO3)cc2c(=O)n(C)c3ccccc3c21	2.3*	4%	10	1	7	.
CC(=O)N(Cc1cccnc1)Cc1cc2ccc(C)cc2[nH]c1=O	1.4	9%	8	1.1	11	i
O=C(CN1C(=O)NC2NC(=O)NC21)NC1CCCCC1 (stereo not given)	1.1	9%	6	0.97	21	i
CCn1c(COc2ccc(C)cc2)nnc1SCC(=O)Nc1ccc2c(c1)OCCO2	2*	3%	3	1	5	i
Cc1cc(NCCCN2CCOCC2)n2nc(C)c(-c3ccccc3)c2n1	1.5	11%	10	1	13	i
O=C(O)C1=C(C(=O)Nc2ccc(F)c(Cl)c2)CCCC1	1.1	8%	0	1	25*	i
CC(C)c1nc2oc3c(NCc4cccnc4)ncnc3c2c2c1CCC2	2.1*	8%	5	1.1	12	i
Fc1ccccc1OCCCN1CCOCC1	1.1	17%	52*	1.1	0	i
O=C1c2ccccc2C(O)N1Cc1ccco1 (stereo not given)	1.1	6%	8	1	10	i
Clc1ccc(OCc2cn3cccnc3n2)c2ncccc12	2.1*	7%	0	1	14	.
O=C(COc1ccc(Cl)cc1)NC1CCSC1=O (stereo not given)	1.1	7%	12	1	10	i
CCCCc1cc(=O)oc2c(CN(C)C)c(O)c(Cl)cc12	2.3*	3%	5	1.2	0	.
COCCn1c(=N)c(C(=O)NCc2ccco2)cc2c(=O)n3ccccc3nc21	3*	14%	4	1	10	i
Cc1cc(-c2ccco2)c(C#N)c2nc3ccccc3n12	2.2*	5%	9	1.3	0	.
Cn1c(-c2nonc2NC(=O)c2ccc(C(C)(C)C)cc2)nc2ccccc21	2.6*	11%	0	1	10	i
CCOc1ccc(S(=O)(=O)NCCCN2CCOCC2)c2ccccc12	1.2	14%	3	1	40*	i
N#Cc1c(N)nc2c(c1-c1ccncc1)CCCCC2	1.5	5%	8	1	15	i
